# Experimental data as given in PubChem BioAssay AID488890 (Southern Research Specialized Biocontainment Screening …, 2010).
# About 1,300 (0.41%) of roughly 320,000 compounds were called active. Another 3% or so got no clear call; they are omitted. How the calls were made is not given here. These entries were drawn from the full list. Results with a measured potency or affinity are listed apart.
# Assay: growth inhibition of non-replicating M. tuberculosis (AID 488890);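 further: plate controls were DMSO cells for no effect and high antibiotic wells for full effect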
# Conditions: Mycobacterium tuberculosis non-replicating, at 25 µM, stronger effect = higher value
row,Compound,inhibition
1,O=C1c2ccccc2C(=O)N1C1CCCCC1,-9.63%
2,CC1NC(=S)N(C2CCCCC2)C1=O (configuration not stated),7.51%
3,COc1ccc2[nH]c(=O)c(CN(C(=O)c3cccnc3)c3ccc(C)c(C)c3)cc2c1,-6.7%
4,Brc1ccc(-c2nnc(-c3ccco3)o2)cc1,9.05%
5,O=C(O)c1cccc(CSc2nnc(-c3ccco3)o2)c1,3.8%
6,Cc1cccc(-c2nnc(SCc3ccccc3)o2)c1,64.4%
7,O=C(O)c1ccc(CSc2nnc(-c3ccco3)o2)cc1,3.82%
8,COc1ccccc1N1CCN(CC(O)COCc2cccs2)CC1 (configuration not stated),-4.29%
9,Cc1c(NC(=O)c2ccccc2NC(=O)COc2ccccc2)cccc1C(=O)O,4.87%
10,COc1c[nH]n(-c2ccccc2)c(=O)c1=O,3.41%
11,COc1cc2[nH]c(=O)n(C3CCCCC3)c(=O)c2cc1OC,6.65%
12,O=C(C1CC(=O)N(c2ccc(Cl)cc2)C1)N1CCOCC1 (configuration not stated),-7.5%
13,COc1ccc(OCC(=O)N/N=C2\CCCc3ccccc32)cc1,34.2%
14,COc1ccc(OCC(=O)N/N=C2\CCCCc3ccccc32)cc1,22.5%
15,Cc1c(Cl)c([N+](=O)[O-])nn1CC(=O)N1CCN(Cc2ccccc2)CC1,-5.75%
16,O=C(COc1c(Cl)cccc1Cl)NN1C(=O)CSC1=S,8.7%
17,CCCCCCCCCC(=O)N/N=C(\C)c1cccnc1,-3.96%
18,C/C(=N\NC(=O)CCCNc1cccc(C)c1)c1ccncc1,-0.79%
19,C/C(=N\NC(=O)CCCNc1ccccc1)c1ccncc1,1.29%
20,CCCCCCCC(=O)N/N=C(\C)c1cccnc1,-21.2%
21,FC(F)C(F)(F)C1=CC(c2ccccc2)=NCCN1,12.6%
22,COc1ccc(CN(C(=O)c2ccco2)C2CCS(=O)(=O)C2)cc1 (configuration not stated),1.18%
23,Cn1cccc1/C=N/NC(=O)c1cc(-c2cccs2)nc2ccccc12,-12.1%

row,Compound,inhibition
1,COc1ccc(CNC(=O)C(C)c2ccc([N+](=O)[O-])cc2)cc1 (configuration not stated),36.2%
2,COc1ccc(N2CCN(S(=O)(=O)c3ccc4c(c3)CC(C)N4C(=O)C3CC3)CC2)cc1 (configuration not stated),-6.48%
3,O=C(OCC(=O)N1CCN(S(=O)(=O)c2ccc(Cl)cc2)CC1)c1ccc([N+](=O)[O-])o1,67.7%
4,Cn1c(N)c(C(=O)COC(=O)c2ccc([N+](=O)[O-])o2)c(=O)n(C)c1=O,69.7%
5,O=C(COC(=O)c1ccc([N+](=O)[O-])o1)NCc1ccccc1,49.8%
6,COc1ccc(OC)c(C(=O)COC(=O)c2ccc([N+](=O)[O-])o2)c1,54.8%
7,O=C(OCC(=O)N1CCN(S(=O)(=O)c2ccccc2)CC1)c1ccc([N+](=O)[O-])o1,66.7%
8,O=C(COC(=O)c1ccc([N+](=O)[O-])o1)c1ccccc1,22.4%
9,CCc1ccc(C(=O)OCC(=O)c2c(N)n(CC(C)C)c(=O)n(C)c2=O)cc1,24.9%
10,COc1cc(C(=O)COC(=O)c2ccc([N+](=O)[O-])o2)cc(OC)c1OC,34.7%
11,COc1ccccc1C(=O)N1CCC(C(=O)c2ccc(F)cc2)CC1,5.17%
12,O=C(O)C1CCCN(S(=O)(=O)c2ccccc2[N+](=O)[O-])C1 (configuration not stated),-3.19%
13,CC(=O)c1cccc(NC(=O)CCc2nnc3ccc(N4CCN(C)CC4)nn23)c1,1.24%
14,COC(=O)c1[nH]nc(C(=O)OC(C)(C)C)c1-c1ccccc1,0.97%
15,COc1ccc(C(=O)NCC(C)NC(=O)c2ccc(OC)c(Br)c2)cc1Br (configuration not stated),-0.81%
16,CCC(Oc1ccc(F)cc1)C(=O)N1CCCCCCC1 (configuration not stated),-13.2%
17,COCCNC(=O)CS(=O)(=O)Cc1nc(-c2ccc(C)cc2)oc1C,-26%
18,CCC(CO)Nc1ncnc2onc(-c3ccc(F)cc3)c12 (configuration not stated),-5.65%
19,Cc1nnsc1C(=O)N1CCN(c2cc(C(F)(F)F)ccn2)CC1,1.32%
20,Cc1ccc(N(C(=O)CS(=O)CC(=O)Nc2ccc(F)cc2)C(C)C(=O)NC(C)(C)C)cc1 (configuration not stated),-2.13%
21,CC1CCCCN1S(=O)(=O)c1ccc([N+](=O)[O-])cc1 (configuration not stated),-4.65%
22,Cc1ccc(NC(=O)COC(=O)Cn2c(C)csc2=O)cc1,7.46%
23,COCCn1c(C)cc(C(=O)COC(=O)c2cccc(O)c2)c1C,-6.95%

row,Compound,inhibition
1,COCCn1c(C)cc(C(=O)COC(=O)c2ccc(S(=O)(=O)N(C)C)cc2)c1C,-12.9%
2,COc1ccc([N+](=O)[O-])cc1NC(=O)c1cncc(Br)c1,36.5%
3,CCOCCCNC(=O)C(c1ccccc1)N(Cc1ccc2c(c1)OCO2)C(=O)c1ccccc1O (configuration not stated),4.13%
4,Cc1cccc(C(=O)Nc2cccc(OC(=O)c3cccc(C)c3)c2)c1,51.4%
5,COC(=O)COc1cccc(NC(=O)c2cc(OC)cc(OC)c2)c1,58.8%
6,Cc1cccc(C(=O)Nc2cccc(OCC(=O)O)c2)c1,-11.3%
7,O=C(O)COc1cccc(NC(=O)c2ccccc2)c1,-6.49%
8,Cc1cccc(N(C(=O)c2snc(C(N)=O)c2N)C(C(=O)NCc2ccccc2)c2ccncc2)c1 (configuration not stated),11.8%
9,O=C(COc1ccc(-n2cnnn2)cc1)Nc1cccc(Cl)c1Cl,5.43%
10,Cc1nnc(N/N=C/c2ccccc2C(F)(F)F)n1N,3.91%
11,Cc1cc(Cl)nc(Cl)c1C(=O)NCCc1ccccc1,5.34%
12,CCc1nnc(NC(=O)CCS(=O)(=O)c2ccc(C)cc2)s1,77.7%
13,CC(C)Cc1nnc(NC(=O)CCC(=O)Nc2ccc(Cl)cc2)s1,12.6%
14,C=CCOC(=O)/C(=C\c1ccccc1)NC(=O)c1ccco1,-12.7%
15,C[C@H](NC(=O)c1nc[nH]c1C(=O)N1CCN(C(=O)OC(C)(C)C)CC1)C(=O)OC(C)(C)C,-4.48%
16,COc1ccc(OCCCN2CCc3ccccc3C2)cc1,46.6%
17,O=[N+]([O-])c1ccc(OCCCCN2CCc3ccccc3C2)cc1,57.5%
18,Cc1cc2nc(/N=C(\N)NC(=O)N3c4ccccc4Sc4ccccc43)nc(C)c2cc1C,-20.4%
19,Cc1ccc2nc(N=C(N)N)nc(C)c2c1,30.9%
20,Cc1nc(/N=C(\N)NC(=O)c2ccccc2)nc2ccccc12,-4.45%
21,Cc1ccc2nc(/N=C(\N)NC(=O)N3c4ccccc4Sc4ccccc43)nc(C)c2c1,10.2%
22,Cc1ccccc1Cn1cc(S(=O)(=O)c2ccc(C(C)C)cc2)c(=O)c2cc3c(cc21)OCO3,11.4%
23,Cc1ccc(S(=O)(=O)NC(CCc2ccccc2)CC(=O)C(C)(C)C)cc1 (configuration not stated),0.24%

row,Compound,inhibition
1,CCOC(=O)CN1C2=NCCCN2c2ccccc21,15.4%
2,O=C(Cc1ccc(Cl)cc1)Nc1cccnc1,30.9%
3,O=C(O)c1ccccc1Nc1cc(Cl)c2nonc2c1[N+](=O)[O-],71.1%
4,O=C(O)c1ccc(Nc2cc(Cl)c3nonc3c2[N+](=O)[O-])cc1,76%
5,CC(NC(=O)c1cc(S(=O)(=O)N2CCOCC2)ccc1N1CCCC1)c1ccc(Cl)c(Cl)c1 (configuration not stated),4.97%
6,Cc1cccc(Cn2c(N3CCN(C)CC3)nc3c2c(=O)n(C)c(=O)n3C)c1,-18%
7,CCOC(=O)c1c(NC(=O)COC(=O)c2nccnc2N)sc2c1CCC2,26.4%
8,CCOC(=O)c1c(NC(=O)COC(=O)c2ccccn2)sc(C)c1C,37%
9,Cc1ccc(CN2C(=O)CSC2c2ccccc2F)cc1 (configuration not stated),10.3%
10,CCCCCCn1c(COc2ccccc2F)nnc1SCC(=O)c1c(N)n(C)c(=O)n(C)c1=O,-10.3%
11,CC1=CS(=O)(=O)CC1Sc1nc(C)n[nH]1 (configuration not stated),-1.03%
12,Cc1ccc(O)c(C(=O)c2cnc3c(c2)c(=O)n(C)c(=O)n3C)c1,-3.64%
13,O=C(Cn1ccc2cc(S(=O)(=O)N3CCCC3)ccc21)NCc1ccco1,21.9%
14,CN1C(=O)N(C)c2cccc3cccc1c23,0.15%
15,CN1C(=O)N(C)c2ccc(Br)c3cccc1c23,6.26%
16,OCC1(Cc2ccccc2)CCN(Cc2cnc(-c3cccc4ccccc34)nc2)CC1,4.25%
17,CCC(C)NC(=O)Cn1c(=O)sc2ccccc21 (configuration not stated),1.3%
18,Cc1ccc2cccc(OCC(=O)Nc3cccc(S(=O)(=O)N4CCCC4)c3)c2n1,4.51%
19,O=C(CSc1nc2ccccc2nc1N1CCOCC1)Nc1ccccc1F,6.49%
20,CCN(CC(=O)Nc1ccc(NC(C)=O)cc1)C(=O)c1cc(CN2C(=O)c3ccccc3C2=O)ccc1OC,-15%
21,Cc1c(Cl)cccc1NC(=S)N(C)CCC#N,-8.13%
22,COc1ccc(C(=O)C2CCCN(Cc3cccc(C)n3)C2)c(OC)c1 (configuration not stated),19.9%
23,COc1ccc(C(=O)C2CCCN(Cc3ccccn3)C2)c(OC)c1 (configuration not stated),21.8%

row,Compound,inhibition
1,COc1cccc(C(=O)C2CCCN(Cc3cccc(C)n3)C2)c1 (configuration not stated),37.8%
2,COc1cccc(C(=O)C2CCCN(Cc3ccccn3)C2)c1 (configuration not stated),23%
3,CCOc1ccccc1N1CCN(C(=O)c2cc[n+]([O-])cc2)CC1,15.7%
4,CC(=O)Nc1ccc(S(=O)(=O)NCCc2csc(C)n2)cc1,-0.23%
5,Cc1ccccc1OCCCC(=O)NCc1ccco1,15.7%
6,O=C(Nc1nc2ccccc2[nH]1)c1cc2ccccc2o1,34.8%
7,C/C(=N\Nc1nc2ccccc2[nH]1)c1ccccn1,78.5%
8,CCOc1ncccc1C(=O)OCc1ccc([N+](=O)[O-])cc1,57.5%
9,CCn1c(N2CCN(C(=S)NC)CC2)nc2ccccc21,-6.07%
10,CC(C1CC1)N(Cc1ccccc1)C(=S)Nc1cccc(C(F)(F)F)c1 (configuration not stated),66.8%
11,COc1ccc(C2=Nc3cc(C)ccc3OC2)cc1,23.2%
12,Cc1ccc2c(c1)N=C(c1ccc(Cl)cc1)CO2,29%
13,Cc1ccc2c(c1)N=C(c1ccc(F)cc1)CO2,30.4%
14,Clc1ccc(C2=Nc3cc(Cl)ccc3OC2)cc1,15.6%
15,Cc1cc(=O)[nH]c(SCC(=O)N2CCC(Cc3ccccc3)CC2)n1,0.43%
16,CCN(C(=O)c1cc2cc3ccc(C)cc3nc2o1)c1ccc(OC)cc1,75.9%
17,CS(=O)(=O)N1CCC(C(=O)N2CCN(c3ccc(F)cc3)CC2)CC1,-0.02%
18,O=C(NCC(=O)N1CCc2ccccc2C1)c1ccc(Cl)cc1Cl,7.88%
19,O=C(c1cc([N+](=O)[O-])ccc1N1CCCCC1)N1CCc2ccccc21,21%
20,O=C(c1cc([N+](=O)[O-])ccc1Cl)N1CCc2ccccc21,43%
